# TDP1 cell CPT: growth inhibition of DT40 Tdp1-/-;hTDP1 cells with camptothecin (screen for TDP1 inhibitors); actives 12% (n = 420,000); Potency, µM (series often up to 46.2 µM), inactives show at the highest dose activity change, negative = growth inhibition, actives largely listed as inhibitors; chicken DT40 Tdp1-/-;hTDP1 cells + 20 nM CPT, ATP luminescence, 48 h; AID 686979; also: potency is read from the fitted curve at half-maximal effect; nearly all actives have a fitted effect of over 55% in size
#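 Chicken DT40 Tdp1-/- cells stably complemented with human TDP1 were seeded at 400 cells/well in medium containing 20 nM camptothecin, exposed to pin-transferred compounds, and grown at 37 °C for at least 48 hr. Viability was read as ATP luminescence.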
# IL-1B inflam inh: blocks inflammasome-driven IL-1 beta release | THP-1 LPS/ATP IL-1B secretion, AlphaLISA, 16 h; stronger effect = lower value | activity change, % at 57.5 µM | actives 4.7% (n = 360,000) | AID 743279; in the data active = activity change below about -50%; inconclusive = mostly about -30% to -49%
#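 THP-1 cells pretreated 1 hr with compounds (up to 57.5 uM final), then stimulated with LPS (250 ng/mL final) plus ATP (1.25 mM final); secreted IL-1B measured by AlphaLISA after 16 hr, decreased signal indicating inhibition.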
# ELG1 repair inh: inhibitors of ELG1-dependent DNA repair in HEK293T cells; HEK293T ELG1-luciferase reporter, luminescence, 16 h; DNA damage induced by 5-fluorouridine; Potency, µM (top dose mostly 46.1 µM), for inactives: top-dose activity change, negative = inhibition, usual class: inhibitors; actives 2.3% (n = 330,000); AID 504467; also: potency is read from the fitted curve at half-maximal effect; nearly all actives have a fitted effect of over 55% in size
#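 HEK293T cells expressing luciferase-tagged ELG1 (2,000/well) received 5-Fluorouridine plus compound or DMSO for 16 hr at 37 °C. Luciferase was read by ONE-Glo luminescence after 30 min at room temperature.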
# RORgamma inh: inhibitors of mouse ROR gamma transcriptional activity. AID 2551. Potency, µM (series often up to 53.6 µM), for inactives: top-dose activity change, negative = inhibition, hits mostly inhibitors. actives 5.4% (n = 310,000). Drosophila S2 Gal4-RORgamma UAS-luciferase reporter, 20 h; also: potency is read from the fitted curve at half-maximal effect; nearly all actives have a fitted effect of over 60% in size
# Target sequence (P51450 whole entry, looked up, the tested form may be a part): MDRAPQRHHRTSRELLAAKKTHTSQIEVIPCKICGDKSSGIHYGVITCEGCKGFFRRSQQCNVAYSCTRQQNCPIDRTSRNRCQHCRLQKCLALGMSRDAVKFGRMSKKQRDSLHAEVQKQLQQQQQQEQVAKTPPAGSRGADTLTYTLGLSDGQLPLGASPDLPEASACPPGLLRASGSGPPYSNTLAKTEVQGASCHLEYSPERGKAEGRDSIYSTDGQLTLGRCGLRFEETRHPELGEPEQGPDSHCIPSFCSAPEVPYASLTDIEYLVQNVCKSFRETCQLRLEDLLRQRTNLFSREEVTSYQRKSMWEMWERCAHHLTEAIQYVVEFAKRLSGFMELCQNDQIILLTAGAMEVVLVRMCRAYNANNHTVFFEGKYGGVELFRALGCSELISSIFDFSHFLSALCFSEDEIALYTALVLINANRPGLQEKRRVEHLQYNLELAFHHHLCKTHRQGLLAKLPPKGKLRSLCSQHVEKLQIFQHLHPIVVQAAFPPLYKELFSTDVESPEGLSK
#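 In this cell-based reporter format, copper sulfate (700 uM final) drives Gal4–ROR gamma fusion expression from a metallothionein promoter in Drosophila Schneider cells; compounds preincubated 1 hr, reporter read after 20 hr at ambient temperature.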
# Gal4-VP16 FLuc: inhibits Gal4-VP16 luciferase reporter, ROR gamma counter-screen. Drosophila S2 Gal4-VP16 UAS-luciferase, luminescence, 20 h. Potency, µM (doses to about 53.6 µM), for the others: at the highest dose activity, negative = inhibition, most hits filed as inhibitors. actives 3.5% (n = 310,000). AID 2546;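 also: Gal4-VP16 expression switched on by copper sulfate through the metallothionein promoter; potency is read from the fitted curve at half-maximal effect; nearly all actives have a fitted effect of over 50% in size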
# DT40 TDP1 no CPT: qHTS for Inhibitors of human tyrosyl-DNA phosphodiesterase 1 (TDP1): qHTS in cells in absence of CPT; DT40 Tdp1-/- hTDP1 cells, no CPT, ATP luminescence, 48 h; Potency, µM (doses to about 46.2 µM), inactives show at the highest dose activity change, negative = growth inhibition, actives largely listed as inhibitors; actives 15% (n = 420,000); AID 686978, 2013; also: potency is read from the fitted curve at half-maximal effect; nearly all actives have a fitted effect of over 55% in size
#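 Readout: luminescence from CellTiter-Glo after 30 min in the dark at RT. Cells: DT40 Tdp1-/- with stable hTDP1, 400/well. Exposure: compounds alone, ≥48 hr, 37 °C.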
# Active calls of the source: *; ? = inconclusive; . = not tested or not shown; [ ] = remark or other dose. Most compounds without a hit are left out; they make up all but 21% or so of the library. Unless noted, calls follow the shape of the dose curve; as a rule, active = well fitted curve in the direction sought with a large enough effect; inconclusive = small, poorly fitted or top-dose-only effect, or another doubt; inactive = no such curve, though single readings can be large; an effect the other way counts as inactive or inconclusive. % is scaled to controls: 0 for no effect and ±100 for the full control effect.
SMILES,TDP1 cell CPT,IL-1B inflam inh,ELG1 repair inh,RORgamma inh,Gal4-VP16 FLuc,DT40 TDP1 no CPT
COc1cc(C(=O)Nc2ccc(S(=O)(=O)N3CCc4ccccc43)cc2)cc(OC)c1OC,?,-11,-14%,35%,4%,16µM*
O=C(Nc1ccc2oc(-c3cc(Br)ccc3Cl)nc2c1)c1cc2ccccc2o1,16µM*,.,.,.,.,10µM*
C=CCn1c(SCC(=O)c2ccc(O)c(O)c2)nnc1-c1cccc(Cl)c1,15µM*,-6,-5%,.,.,15µM*
CCCn1nc(C(=O)N2CC(=O)Nc3ccccc32)c2ccccc2c1=O,21µM*,41,?,-19%,-2%,15µM*
CC[C@H](C)[C@H](NC(=O)[C@H](C)NC(=O)[C@H](CC(N)=O)NC(=O)[C@H](CCCCN)NC(=O)[C@H](Cc1ccccc1)NC(=O)[C@H](CC(C)C)NC(=O)[C@@H](NC(=O)[C@@H](NC(=O)[C@H](CC(C)C)NC(=O)[C@@H]1CCCN1C(=O)[C@@H](NC(=O)[C@H](CCC(N)=O)NC(=O)[C@H](CO)NC(=O)[C@H](CCCCN)NC(=O)[C@H](CCC(=O)O)NC(=O)[C@H](CO)NC(=O)[C@@H](NC(=O)[C@H](CCSC)NC(=O)[C@H](Cc1ccccc1)NC(=O)CNC(=O)CNC(=O)[C@@H](N)Cc1ccc(O)cc1)[C@@H](C)O)[C@@H](C)O)C(C)C)[C@@H](C)O)C(=O)N[C@H](C(=O)N[C@@H](CCCCN)C(=O)N[C@@H](CC(N)=O)C(=O)N[C@@H](C)C(=O)N[C@@H](Cc1ccc(O)cc1)C(=O)N[C@@H](CCCCN)C(=O)N[C@@H](CCCCN)C(=O)NCC(=O)N[C@@H](CCC(=O)O)C(=O)O)[C@@H](C)CC,-2%[4.12 µM],.,.,-20%,7%,4%[4.12 µM]
CC(=O)c1sc2c(c1OC(=O)c1ccc(Cl)cc1Cl)c(=O)n(-c1ccccc1)c(=S)n2-c1ccccc1,?,-60*,?,21%,1%,21µM*
CCOc1cccc(CN2CCCC(N3CCc4ccccc4C3)C2)c1O (stereo not drawn),-17%,-4,-9%,2%,-3%,?
Cc1ccc(NC(=S)N(CCN(C)C)Cc2cc3cc(C)ccc3[nH]c2=O)cc1,?,-68*,-3%,5%,3%,?
Cc1ccn2cc(CSc3ccccc3)nc2c1,?,-4,?,13µM*,8.9µM*,?
Cc1[nH]c2ccc(-c3n[nH]c(=S)n3-c3ccccc3)cc2c1C,-14%,2,14%,7.9µM*,?,?
O=C(Cc1ccccc1[N+](=O)[O-])OCC(=O)c1ccccc1Br,-11%,7,13%,.,.,12%
CCN(CC)S(=O)(=O)c1cccc(NC(=O)CNc2cccc(S(=O)(=O)N3CCCC3)c2)c1,1µM*,-9,0.33µM*,-35%,0.71µM*,1.2µM*
COc1ccc(OC2C(=O)N(Cc3ccc(F)cc3)C2c2ccc(OC)c(OC)c2)cc1 (stereo not drawn),29µM*,?,-12%,14%,-2%,-12%
CCN(C(=O)c1nn(-c2ccc(OC)c(Cl)c2)c(=O)c2c1c1ccccc1n2C)c1cc(OC)ccc1OC,?,.,.,.,.,15µM*
COc1ccc(NC(=O)CNC(c2ccccc2)c2ccccc2)cc1Cl,?,-18,?,26%,5%,?
CCCCn1cc(S(=O)(=O)c2ccccc2)c(=O)c2cc(F)c(N3CCN(CCC)CC3)cc21,?,.,.,.,.,21µM*
COc1ccc(N(CC(=O)NCCSc2ccc(C)cc2)S(=O)(=O)c2ccccc2)c(OC)c1,?,-9,?,38%,-2%,?
CCN(CCCNC(=O)CCn1c(=O)[nH]c2ccccc2c1=O)c1cccc(C)c1,-28%,-14,-1%,28%,-1%,-19%
O=C1CC(N2CCN(c3ccc(Cl)cc3)CC2)C(=O)N1c1ccc(F)cc1 (stereo not drawn),-20%,8,4%,.,.,5%
CCc1ccc(NC(=O)CSC2=Nc3ccccc3C3=NC(CCC(=O)NCCc4ccccc4)C(=O)N23)cc1 (stereo not drawn),23µM*,.,.,.,.,?
C=CCn1cn[nH]c1=S,5.2µM*,26,2%,?,-13%,0%
CCCCCn1cc2c(c1-c1ccc(Br)cc1)c(=O)n(C)c(=O)n2C,18µM*,.,.,.,.,21µM*
CCOC(=O)c1c(C)sc(Sc2ccc(Cl)cc2[N+](=O)[O-])c1OC,?,-15,10%,-35%,0%,?
CC(C)c1nc2ccccc2n1CC(O)COC1CCCCC1 (stereo not drawn),?,15,-15%,-31%,-15%,16µM*
COc1ccc(OC)c(S(=O)(=O)NC(=O)C2(C)CCN2C(=O)Cc2ccccc2)c1 (stereo not drawn),-7%,13,.,.,.,-11%
SMILES,TDP1 cell CPT,IL-1B inflam inh,ELG1 repair inh,RORgamma inh,Gal4-VP16 FLuc,DT40 TDP1 no CPT
COc1ccc(CN2CCC[C@]3(N[C@H](c4ccc(OC)cc4)[C@@H]4C(=O)N(Cc5ccccc5)C(=O)[C@@H]43)C2=O)cc1,21µM*,-7,.,.,.,16µM*
Cc1cnc(NC(=O)c2cccs2)s1,-2%,-99*,?,?,?,-25%
Cc1nc2ncnn2c(N2CCCC(C(=O)Nc3ccccc3Br)C2)c1C (stereo not drawn),?,8,?,0%,-19%[10 µM],15µM*
CCc1ccc(C(=O)c2cn(CC(=O)Nc3cccc(C)c3C)c3nc(C)ccc3c2=O)cc1,?,.,.,.,.,-15%
Cc1ccsc1C(=O)NCCc1nnc2ccccn12,2%,-2,?,22%,-8%,-2%
CCOc1ccccc1OCC(=O)Nc1cc(S(=O)(=O)N2CCCCC2)ccc1OC,?,13,0%,.,.,?
COc1ccc(N=C2NC(=O)/C(=C\C=C\c3ccco3)S2)cc1,?,-63*,17%,-17%,?,?
CCCN(CCC)C(=O)C1CCC(CNS(=O)(=O)c2cccc3nsnc23)CC1 (stereo not drawn),?,-5,-3%,-8%,2%,?
Cc1cccc(C(=O)Nc2ccccc2OCc2cc(=O)n3ccccc3n2)c1,-11%,.,.,.,.,-12%
Cc1ccccc1N1CCN(Cc2c(C#N)c3ccccc3n2C)CC1,18µM*,11,-4%,-18%,0%,?
CCn1cc(C(=O)NCc2ccco2)c(=O)c2cc(S(=O)(=O)N3CCCCCC3)ccc21,21µM*,-28,4.6µM*,-66%,?,?
CCc1nc2c(OCCn3cccc3)cccn2c1N(C)C(=O)CC(C)C,-24%,10,.,.,.,?
CSc1ccc(CN2CCCC(CNC(=O)c3ccc(F)cc3)C2)cc1 (stereo not drawn),8%,-15,0%,4%,-9%,10%
COc1ccc(CC(=O)NCCc2sc(-c3cccc(F)c3)nc2C)cc1,-27%,.,.,.,.,?
CCn1cc(C(=O)NCCCO)c(=O)c2cc(F)c(N3CCN(C)CC3)cc21,-28%,3,7%,-12%,5%,-20%
Nc1cccc2cccnc12,1.8µM*,.,.,.,.,5.6µM*
CCCCN(C(=O)COC(=O)C1(c2ccccc2)CC1)c1c(N)n(CCC)c(=O)[nH]c1=O,10%,-11,.,.,.,1%
CC(C)(C)Cc1c(-c2ccc(Br)cc2)nc2ccc(Br)cn12,?,38,.,.,.,?
Cc1ccc(OCC(=O)N/N=C/c2cn(C)c3ccccc23)cc1,-12%,12,4%,-39%,-4%,-33%
COc1cc(NC(=O)Cn2c(=O)n(Cc3ccccc3OC)c(=O)c3cccnc32)cc(OC)c1,-13%,.,.,.,.,?
COc1ccc(/C=C/c2nc3ccccc3n2Cc2ccccc2OC)cc1,7.3µM*,-201*,?,14µM*,-84%,8.2µM*
